PLCg1 inh = inhibitors of human phospholipase C gamma1; P19174; purified PLC-gamma1, fluorogenic substrate, fluorescence; inhibition, % at 12.2 µM; actives 0.84% (n = 370,000)
proKLK7 act = proKLK7 (human) activation, primary screen; actives 0.9% (n = 370,000); purified proKLK7, EDANS-DABCYL substrate fluorescence; 100% is mature enzyme control, 0% vehicle; activation, % at 7 µM; P49862;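 active = activation above the mean of all tested compounds plus 3 SD, computed per campaign excluding outliers beyond control limits, cut at about 13% in these data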
Target sequence (P49862 whole entry, looked up): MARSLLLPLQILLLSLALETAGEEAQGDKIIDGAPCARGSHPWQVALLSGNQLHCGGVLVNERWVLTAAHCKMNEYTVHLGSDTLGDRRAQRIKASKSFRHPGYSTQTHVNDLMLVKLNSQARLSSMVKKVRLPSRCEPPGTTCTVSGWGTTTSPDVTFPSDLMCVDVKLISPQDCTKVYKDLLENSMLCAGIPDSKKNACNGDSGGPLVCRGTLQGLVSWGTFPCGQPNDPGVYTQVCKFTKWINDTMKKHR
PLC-beta3 inh = blocks human PLC-beta3 enzyme activity | inhibition, % at 12.2 µM | AID 720704 | Purified PLC-beta3, fluorogenic substrate, fluorescence | actives 0.18% (n = 370,000) | Q01970; in the data active = inhibition above about 11%
ADAM17 inh = inhibits human ADAM17; AID 720648; P78536; inhibition, % at 6.95 µM; recombinant ADAM17, EDANS/DABCYL FRET peptide cleavage; actives 0.83% (n = 370,000);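 active = inhibition above the mean of compounds lying between control limits plus 3 SD, set per campaign, cut at about 8.5% in these data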
ADAM10 inh = inhibits human ADAM10; O14672; recombinant ADAM10, EDANS/DABCYL FRET peptide cleavage, 3 h; inhibition, % at 7 µM; actives 0.62% (n = 370,000);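 active = inhibition above a per-campaign cutoff equal to the mean of compounds falling between control-based bounds plus 3 SD, cut at about 20% in these data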
ADAM10 ctr = counter-screen for ADAM17 exosite inhibitors: inhibitors of human ADAM10; actives 47% (n = 2,900); shares compounds with ADAM17 inh; inhibition, % at 6.95 µM; recombinant ADAM10, EDANS/DABCYL FRET peptide cleavage, 3 h;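 active = mean inhibition over the triplicate runs exceeds the activity threshold set in the earlier primary screen, cut at about 20% in these data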
ADAM17 confirm = confirmation of inhibitors of human ADAM17 | shares compounds with ADAM17 inh | recombinant ADAM17, EDANS/DABCYL QFRET peptide cleavage | inhibition, % at 6.95 µM | actives 65% (n = 2,900) | AID 743257;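 active = mean inhibition across replicates above the hit cutoff set in the primary screen, cut at about 8.5% in these data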
PLCgamma1 ctr = counter-screen for PLC-beta3 inhibitors: inhibitors of human PLC-gamma1; purified PLC-gamma1, fluorogenic substrate, fluorescence; actives 3.1% (n = 3,300); AID 743258; inhibition, % at 12.3 µM; shares compounds with PLCg1 inh
PLCbeta3 conf = human PLC-beta3 inhibition, confirmation | actives 1% (n = 3,300) | shares compounds with PLCg1 inh | purified PLC-beta3, fluorogenic substrate fluorescence | AID 743261 | inhibition, % at 12.3 µM; in the data active = inhibition above about 11%
A number is an active result; n = inactive; x = no result given. Most compounds without a hit are left out; they make up all but 2.9% or so of the library. Cut-off read from the data, not from the text of the source, unless noted: active = inhibition above about 9.5%; inactive = the rest.

SMILES	PLCg1 inh	proKLK7 act	PLC-beta3 inh	ADAM17 inh	ADAM10 inh	ADAM10 ctr	ADAM17 confirm	others
CN(Cc1ccccc1)C(=O)CN1C(=O)NC2(CCCCCCC2)C1=O	12.7	n	n	8.8	n	n	n	PLCgamma1 ctr=n;PLCbeta3 conf=n
COc1ccc(OC)c(-c2csc(NC(=O)CSc3ccc(Br)cc3)n2)c1	n	n	n	n	n	x	x
O=C(C[C@@H]1CC[C@@H]2[C@H](COC[C@H](O)CN2S(=O)(=O)c2ccccc2)O1)Nc1ccccc1	n	n	n	n	n	x	x
COC(=O)[C@]12C[C@H](CC(=O)NCc3ccccc3)C(=O)N(CCC3=CCCCC3)C1=C[C@H](COCc1ccccc1)O[C@@H]2C	n	n	n	n	n	x	x
O=C(c1ccc(CSc2nc3ccncc3[nH]2)cc1)N1CCN(c2cccc(Cl)c2)CC1	16.1	n	n	9.1	n	27.7	14.6	PLCgamma1 ctr=n;PLCbeta3 conf=n
Cc1cc(C)c(NC(=O)Nc2ccccc2)c(Cl)c1	n	n	13	n	n	x	x	PLCgamma1 ctr=n;PLCbeta3 conf=n
CN(c1ccccc1)S(=O)(=O)c1cccc(C(=O)Nc2cccc(C(=O)NC3CC3)c2)c1	n	n	n	9.2	n	n	n
Cc1ccc(SC[C@H](CC(C)C)N2CCN(CCc3ccccc3)CCC2=O)cc1	n	n	n	n	n	x	x
CC(=O)Oc1cc(C)c(Cl)c2c(OC(C)=O)cc(C(C)=O)c(O)c12	n	n	n	n	n	x	x
CCCCCCCCN1C(=O)[C@@H](CC(=O)N2CCSCC2)C[C@@]2(C(=O)OC)C1=C[C@H](C1CCCC1)O[C@@H]2C	n	n	n	n	n	x	x
CCS(=O)(=O)c1nc(S(=O)(=O)c2ccc(C)cc2)c(N2CCN(C)CC2)s1	9.8	n	n	n	n	x	x	PLCgamma1 ctr=n;PLCbeta3 conf=n
C[C@H](O)[C@@H]1C(=O)N2CCc3c([nH]c4c(-c5ccccc5)cccc34)[C@@H]2C[C@@H]1N(C)C(=S)NCCc1ccccc1	n	n	n	n	n	x	x
c1ccc2oc(SCc3cn4ccsc4n3)nc2c1	9.5	n	n	9.2	n	n	n	PLCgamma1 ctr=n;PLCbeta3 conf=n
Cc1[nH]c2ccccc2c1/C=N\NC(=O)CNc1ccc2c(c1)OCO2	n	n	n	13	n	n	n
O=C(NCc1ccccc1)O[C@H]1CC[C@@]23CCCN2C(=O)CCC[C@H]3C1	n	x	n	n	n	x	x
CCN(CC)S(=O)(=O)c1ccc(N=Nc2c(C)[nH]n(C(N)=S)c2=O)cc1	10.5	n	n	12.0	n	n	n	PLCgamma1 ctr=n;PLCbeta3 conf=n
Cc1ccc(CNC(=O)C2COc3ccccc3O2)cc1 (stereo not drawn)	n	n	n	n	n	x	x
COc1ccc(CNCC(O)(c2ccc(Cl)cc2)c2ccc(Cl)cc2)cc1OC	9.8	n	n	n	n	x	x	PLCgamma1 ctr=n;PLCbeta3 conf=n
O=[N+]([O-])c1cc(Br)c2c(c1)CCN2	n	n	13	n	n	x	x	PLCgamma1 ctr=n;PLCbeta3 conf=n
CCN(C(=O)COC(=O)CCCOc1ccccc1)c1c(N)n(Cc2ccccc2)c(=O)[nH]c1=O	n	n	n	n	n	x	x
O=C(Nc1ccc(C(O)c2ccccc2)cc1)[C@H]1C[C@H](O)[C@@H](CO)O1 (stereo partly drawn)	n	n	n	n	n	x	x
CNC(=O)COC(=O)c1ccccc1C(=O)c1ccc(Cl)c([N+](=O)[O-])c1	n	n	n	n	n	x	x
Cc1cc(CSc2ccc(Cl)cc2)ccc1N	n	n	n	9.7	n	21	n
COc1ccc(CNC(=O)CC2C[C@H](C(=O)N(C(C)C)C(C)C)[C@@]3(C)c4[nH]c5ccccc5c4CCN3C2=O)cc1OC (stereo partly drawn)	n	n	n	n	n	x	x

High-throughput results as filed in PubChem.
